Screening results: PubChem BioAssay, Buhrlage Lab, Dana-Farber Cancer Institute and Novartis Institutes for BioMedical Research (Cambridge, Mass)
USP30 inh – inhibitors of human USP30 deubiquitinase; inhibition, % at 25 µM; purified USP30, Ub-rhodamine cleavage fluorescence; 47,000 tested, 5.3% active
Target sequence (Q70CQ3 whole entry, looked up): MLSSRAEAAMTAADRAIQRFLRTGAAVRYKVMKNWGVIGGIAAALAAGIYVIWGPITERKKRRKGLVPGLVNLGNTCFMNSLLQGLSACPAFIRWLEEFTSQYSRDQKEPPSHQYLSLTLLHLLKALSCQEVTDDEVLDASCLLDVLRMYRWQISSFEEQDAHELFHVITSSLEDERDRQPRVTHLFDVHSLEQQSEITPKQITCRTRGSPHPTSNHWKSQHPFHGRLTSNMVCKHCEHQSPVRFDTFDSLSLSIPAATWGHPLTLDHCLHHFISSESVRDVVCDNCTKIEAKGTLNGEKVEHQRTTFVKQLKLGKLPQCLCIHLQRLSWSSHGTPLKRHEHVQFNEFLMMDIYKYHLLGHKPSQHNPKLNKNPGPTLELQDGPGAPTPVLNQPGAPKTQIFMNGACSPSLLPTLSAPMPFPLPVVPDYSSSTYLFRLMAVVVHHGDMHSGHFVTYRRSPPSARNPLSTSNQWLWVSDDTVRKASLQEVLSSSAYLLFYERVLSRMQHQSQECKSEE
USP17 inh – blocks human USP17 ubiquitin-rhodamine cleavage. inhibition, % at 50 µM. purified USP17, Ub-rhodamine cleavage fluorescence, 3 h. 47,000 tested, 6.5% active. A8MUK1
Numbers stand for hits; n = inactive; x = not tested or not shown. Compounds with a hit are over-represented: about 9.6% of the library has one in this group of screens. Cut-off read from the data, not from the text of the source: active = inhibition above about 30%; inactive = the rest.

SMILES	USP30 inh	USP17 inh
O=C(c1ccn(-c2ccc3ccc(-c4cccnc4)cn23)n1)N1CCOCC1	n	n
Cc1ccc(CNC(=O)c2nc(-c3cn(-c4ccccc4)nc3C)no2)cc1	n	n
COc1ccc(-c2nc3ccccc3o2)cc1NC(=O)Cc1ccc(OC)c(OC)c1	n	n
CCOc1ccc(C(=O)N2CCC(c3nc4c(nnn4Cc4ccccc4Cl)c(=O)[nH]3)CC2)cc1	n	n
Cc1ccc(-n2nc(C(=O)Nc3cccnc3)c3ncn(C)c(=O)c32)cc1	n	n
COc1ccccc1CNC(=O)Cn1c(C)nc2onc(C)c2c1=O	34.8	n
Cc1cccc(-n2nnc(-c3nc(-c4ccc(Cl)cc4)no3)c2N)c1	n	n
O=C(C1CCCC1)N1CCCN(Cc2noc(-c3ccccc3)n2)CC1	n	n
Cc1nc2ccccc2n1CC(=O)N1C[C@@H](O)[C@H](N2CCOCC2)C1	n	n
O=C(CN1C(=O)C(c2ccccc2)Oc2cccnc21)NCCCN1CCCCCC1 (stereo not drawn)	n	40.9
O=C(OCC(=O)N1CCCc2ccccc21)c1ccc([N+](=O)[O-])cc1	n	n
O=C(CCc1nnc2n(Cc3ccc(Cl)cc3)c(=O)c3ccccc3n12)N1CCN(c2ccccc2)CC1	n	n
O=C(NC1CCS(=O)(=O)C1)c1ccc(N2CCOc3ccc(Cl)cc32)s1 (stereo not drawn)	n	39.9
COc1ccc(NC(=O)N(C2=NCCC2)c2ccc(OC)cc2)cc1	n	n
c1ccc(-c2cc3nc(NCc4ccncc4)ccn3n2)cc1	n	n
Cc1cc(OCC(=O)Nc2cccc(C#N)c2)nc(N2CCCCC2)n1	n	n
COc1ccc(C)cc1NC(=O)c1c2c(nc3ccccc13)CCN(Cc1ccccc1)C2	n	n
CCSc1nc(NCC(C)O)c2c3c(sc2n1)COC(C)(C)C3 (stereo not drawn)	n	n
CC(=O)CSc1nc(C)nc2c1oc1ccccc12	n	n
Cc1ccc(F)cc1NC(=O)c1ccc(N2CCCC2=O)cc1	n	n
COC(=O)c1ccccc1NC(=O)CSc1nc(C)nc2c1oc1ccccc12	n	45.3
NC(=O)C1CCCN1c1ncnc2sc3c(c12)CCC3 (stereo not drawn)	n	n
Cc1ccc(Cn2c(=O)c3ccccc3n3c(CCC(=O)N4CCN(c5ccccn5)CC4)nnc23)cc1	55	43
Cc1ccc(NC(=O)Cn2cc(S(=O)(=O)N3CCCCC3)ccc2=O)cc1	44	n
CN(C(=O)CN1CCCCC1Cn1cccn1)C1(C#N)CCCCC1 (stereo not drawn)	n	n
SMILES	USP30 inh	USP17 inh
O=C(c1ccc(Cl)cc1)N1CCCC1c1ccnc(Nc2cnccn2)n1 (stereo not drawn)	n	n
O=C(NCCCN1CCOCC1)C1CCCN(c2nc3ncccc3n3cccc23)C1 (stereo not drawn)	n	n
O=C(CCCc1ccccc1)N1CCN(c2ccc(-c3ccc4c(c3)OCO4)nn2)CC1	30	n
Cc1cc(C)c(NC(=O)COc2nncc3ccccc23)c(C)c1	n	n
O=C(Nc1ccc2ccccc2n1)c1ccc(Cl)cc1	63	30
CCN(C(=O)c1nc2c(s1)CCCN2c1ccc(C)nn1)C(C)C	n	n
C=C(C)CSc1nc2sc3c(c2c(=O)n1CCc1ccccc1)CCN(C)C3	n	n
Cc1cnc(C(=O)N2C[C@H]3C[C@H]4[C@](C2)(CN(Cc2ccccc2)S4(=O)=O)O3)cn1	n	n
CCOc1ccccc1NC(=O)Cn1ccn2nc(-c3ccc(OC)cc3)cc2c1=O	43	50
COc1ccc(/C=C/C(=O)Nc2ccc3c(c2)OCCO3)cc1	x	n
CS(=O)(=O)c1ccc2nc(N(Cc3ccccc3)C(=O)CCSc3ccccc3)sc2c1	n	n
COc1ccc(CC(=O)Nc2cccc(-c3cn4cccnc4n3)c2)cc1	n	31.0
O=C(COc1ccc(Cl)cc1)Nc1noc(-c2ccccc2)n1	69.0	n
O=C(Cc1c[nH]c2ccccc12)N1CCC(c2ccnc3nc(C(F)(F)F)nn23)CC1	n	n
CC(NC(=O)c1ccccc1)c1nc2ccccc2n1CC(=O)Nc1ccc(F)cc1 (stereo not drawn)	n	39.3
COc1ccc(-c2cc3c(=O)n(CC(=O)NCCN(C)C)ncn3n2)cc1	n	n
O=C(NCc1nc(-c2ccc3c(c2)ncn3C2CCCC2)no1)c1cccs1	n	n
COc1ccc(-c2cn3cccnc3n2)cc1NC(=O)c1cccc(C)c1	n	n
CCN(CC)C(=O)Cn1c(C2CC(=O)N(Cc3ccc(F)cc3)C2)nc2ccccc21 (stereo not drawn)	n	n
Cc1ccc(-c2cc(C(=O)NC3CC3)nn2C2CCS(=O)(=O)C2)cc1C (stereo not drawn)	n	n
COc1cccc(N2CC(C)Cn3c2nc2c3c(=O)n(CC(=O)OCc3ccccc3)c(=O)n2C)c1 (stereo not drawn)	38.5	n
Cc1cc(-c2cnc(C(C)C)nc2-c2ccc(CNC(=O)c3cccnc3C)cc2)on1	n	n
O=C(NCCc1ccc(F)cc1)c1cccc(N2C(=O)CCS2(=O)=O)c1	37	n
COc1cc(NS(=O)(=O)c2ccc(NC(=O)COc3ccc(C)cc3Br)cc2)nc(OC)n1	45.3	n
CCOc1ccccc1-c1cc(NC(=O)c2cc3ccc4cccnc4c3[nH]2)on1	88	68
SMILES	USP30 inh	USP17 inh
COc1ccc(OC)c(-n2c(SCC(=O)N3CCc4ccccc43)nnc2-c2cccc(S(=O)(=O)N(C)C)c2)c1	49	48
CN(C)C(CNc1ncnc2ccccc12)c1cccs1 (stereo not drawn)	n	n
COc1cc(Nc2nc3ccccc3n3c(C)nnc23)cc(OC)c1	n	n
CN(C)c1ccc(C2=Nc3ncnn3C2=NCc2ccccc2)cc1	n	n
COc1ccccc1NC(=O)NCc1nnnn1-c1ccccc1	32	n
Cc1ccc(-n2ncc3c2ncn2nc(C(C)(C)C)nc32)cc1C	n	n
CC1CCC(Nc2ncnc3c2CN(C2CCNC2)C(=O)CN3C)CC1 (stereo not drawn)	n	n
Cn1c(=O)c2cc(C(=O)Nc3ccc(F)cc3)cnc2n(C)c1=O	n	53
COc1c2c(cc3c1C(C(=O)Nc1ccc(C)c(C)c1)N(C)CC3)OCO2 (stereo not drawn)	n	n
CC(NC(=O)COc1ccccc1)c1nc(-c2ccc(Cl)cc2)no1 (stereo not drawn)	n	n
CCC(C)NC(=O)Cn1c(=O)[nH]c2c(-c3ccccc3)c[nH]c2c1=O (stereo not drawn)	x	38.0
O=c1[nH]c(C2CCN(S(=O)(=O)c3ccc(S(=O)(=O)N4CCOCC4)cc3)CC2)nc2c1nnn2Cc1ccc(F)cc1	n	n
CN(C(=O)Cn1cc(S(=O)(=O)N2CCCC2)ccc1=O)c1ccccc1	n	n
O=C(Nc1ccccc1-c1cnn(-c2ccccc2)c1)c1ccccc1Cl	41	x
COc1ccc(CC(=O)Nc2ccccc2-c2nc3ccccc3[nH]2)cc1OC	50.1	76.1
CC(C)NC(=O)Cn1ccn2nc(-c3ccc(Cl)cc3)cc2c1=O	47	82
CCc1nc(SCC(=O)NC2CCCCC2)c2oc3ccccc3c2n1	n	n
Cc1cc(OCC(=O)Nc2ccccc2C)nc(N2CCCCCC2)n1	35.6	n
CC(C)=CCC/C(C)=C/CC/C(C)=C/Cc1c(C)cc(O)cc1O	n	39
CN(C1CCCCC1)S(=O)(=O)N1CCC2(CC1)CC2c1nc(-c2cccnc2)no1 (stereo not drawn)	n	n
Cc1csc2sc(CO)c(C)c12	n	n
CN1CC2(COc3ccccc31)CN(S(=O)(=O)c1ccc(O)cc1)CCO2 (stereo not drawn)	n	n
Cc1ccc(NC(=O)C2CCN(C(=O)c3cc(-c4ccncc4)n[nH]3)CC2)cc1Cl	63	63
